Most compounds without a hit are left out; they make up all but 0.81% or so of the library.
NCOA1 inh = SRC1 coactivator transcriptional activity inhibitors, primary screen, cell-based, luminescence. Nuclear receptor coactivator 1 (Homo sapiens), Q15788. HEK293 GAL4-SRC1 luciferase reporter. inhibition, % at 3.6 µM. 360,000 compounds, 0.12% hits. AID 588354, 2011;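 active = inhibition above the campaign mean plus 3 SD, with each screening campaign given its own cutoff, cut at about 60% in these data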
NCOA3 inh = SRC3 coactivator transcriptional activity inhibitors, primary screen, cell-based, luminescence; Nuclear receptor coactivator 3 (Homo sapiens), Q9Y6Q9; HEK293 GAL4-SRC3 luciferase reporter; inhibition, % at 3.6 µM; 360,000 compounds, 0.17% hits;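 active = inhibition above a per-campaign cutoff, the mean of all compounds plus 3 SD, cut at about 60% in these data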;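 note: higher means less SRC3-driven luciferase light from the GAL4 reporter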
SRC2 inh = inhibition of GAL4-SRC2 driven luciferase reporter, primary screen, SRC2 inhibitor project, cell-based, luminescence. inhibition, % at 9 µM. 370,000 compounds, 0.17% hits. Nuclear receptor coactivator 2 (Homo sapiens), Q15596. HEK293 GAL4-SRC2 luciferase reporter;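 active = inhibition above the mean inhibition of all tested compounds plus 3 SD, set per campaign, cut at about 52% in these data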
NR5A2 inv ag = LRH-1 (NR5A2) inverse agonists, primary screen, cell-based, luminescence, HEK293T, StAR-luciferase reporter. inhibition, % at 3.6 µM. 360,000 compounds, 0.13% hits. Nuclear receptor subfamily 5 group A member 2 (Homo sapiens), O00482. LRH-1 transfected, 24 h;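 active = inhibition above the mean inhibition of all tested compounds plus 3 SD, cut at about 73% in these data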
COUP-TFII inh = NR2F2 transcriptional activity inhibitors, primary screen, cell-based, luciferase reporter, HEK293T, luminescence. 370,000 compounds, 0.7% hits. HEK293T NGFI-A luciferase reporter. inhibition, % at 8.6 µM. COUP transcription factor 2 (Homo sapiens), P24468;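 active = inhibition above a per-plate cutoff, mean inhibition of test wells between control levels plus 3 SD, cut at about 38% in these data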;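 note: cells cotransfected with COUP-TFII expression vector driving the NGFI-A reporter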
Target sequence (P24468 whole entry, looked up): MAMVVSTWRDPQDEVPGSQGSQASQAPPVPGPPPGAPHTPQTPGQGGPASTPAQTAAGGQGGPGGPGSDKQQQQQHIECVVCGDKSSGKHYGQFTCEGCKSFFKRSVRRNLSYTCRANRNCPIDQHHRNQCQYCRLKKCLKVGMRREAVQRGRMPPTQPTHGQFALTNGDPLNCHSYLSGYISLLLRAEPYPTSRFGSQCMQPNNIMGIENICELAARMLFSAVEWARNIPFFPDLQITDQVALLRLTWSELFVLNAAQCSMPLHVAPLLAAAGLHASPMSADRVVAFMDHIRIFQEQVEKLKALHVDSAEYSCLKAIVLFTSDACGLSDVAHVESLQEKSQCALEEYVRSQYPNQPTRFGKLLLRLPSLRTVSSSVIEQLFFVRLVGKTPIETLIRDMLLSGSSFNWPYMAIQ
A number is an active result; 0 = inactive; - = no result shown.

SMILES | NCOA1 inh | NCOA3 inh | SRC2 inh | NR5A2 inv ag | COUP-TFII inh
CCC1C/C(=C\c2cccnc2)C(=O)/C(=C/c2cccnc2)C1 (centres undefined) | 0 | 0 | 92 | 0 | 91
O=C1C=CC2(C=C1)O[C@H](Cc1ccccc1)[C@@H](Cc1ccccc1)O2 | 0 | 0 | 54 | 0 | 100
c1ccc2c(-c3ccc4nncn4c3)cncc2c1 | 64 | 62 | 55 | 0 | 0
CC1(C)CC(=O)C2=C(C1)N(c1ccccc1)C(=O)CC2c1ccc(O)cc1 (centres undefined) | 0 | 0 | 0 | 0 | 0
COc1ccc2cc(Br)ccc2c1CC(=O)N(C)C | 0 | 0 | 0 | 0 | 0
N#Cc1cc2c(nc1SC1CC(=O)N(c3ccccc3)C1=O)CCC2 (centres undefined) | 0 | 77 | - | 0 | -
CCN(CC)S(=O)(=O)c1cccc(C(=O)N/N=C(\C)c2ccc(O)cc2O)c1 | 0 | 70 | 0 | 0 | 0
COC(=O)C1C(=O)N2CCCSC2=C(C#N)C1c1cccs1 (centres undefined) | 0 | 0 | 0 | 0 | 0
COc1cccc2sc3ccc(C#Cc4ccc(N)cc4)cc3c(=O)c12 | 0 | 0 | 0 | 0 | 0
O=C(Nc1nc(-c2ccccc2)cs1)C1CCCN(S(=O)(=O)c2ccccc2)C1 (centres undefined) | 0 | 0 | 0 | 0 | 44
COc1ccc(/C=C2\SC(=S)N(CCCC(=O)Nc3ccc(O)cc3)C2=O)cc1 | 0 | 0 | 60 | 0 | 0
NC1=C(Cl)C(=O)c2ccccc2C1=O | 0 | 0 | 0 | 0 | 0
O=C(CN1C(=O)c2ccccc2S1(=O)=O)c1ccccc1 | 0 | 0 | 0 | 0 | 0
CCCn1nnc(NC(=O)c2cccnc2Cl)n1 | 0 | 0 | 0 | 0 | 0
CC(C)(C)C(=O)/C(=C/c1ccc(Cl)cc1)n1cncn1 | 0 | 73 | 62 | 0 | 0
COc1ccc(N(C(=O)CCl)C(C(=O)NCCc2ccccc2)c2cccs2)cc1 (centres undefined) | 0 | 71 | 0 | 0 | 0
CCCCCCCCCn1c2c(c(=N)c3c1CCC3)CCC2 | 71 | 81 | - | 97 | -
COC(=O)C1=C(CN2CCCc3ccccc32)NC(=O)NC1c1ccc(F)cc1 (centres undefined) | 87 | 84 | 85 | 91 | 96
COc1ccc(-c2cn[nH]c2-c2ccc(OC)cc2O)cc1 | 0 | 0 | 52 | 0 | 0
Cc1ccc2c(C)nc(Nc3nc(CSc4nc5ccccc5[nH]4)cc(=O)[nH]3)nc2c1 | 0 | 65 | 0 | 0 | 0
COc1ccc(Cl)cc1C(=O)Nc1nc2ccccc2[nH]1 | 0 | 0 | 54 | 0 | 0
O=C(Nc1nc(-c2ccc(S(=O)(=O)N3CCCC3)cc2)cs1)c1cccs1 | 0 | 0 | 0 | 0 | 55
COC(=O)c1ccc(/C=C2/SC(=S)N(CCCC(=O)Nc3ccccn3)C2=O)cc1 | 0 | 0 | 0 | 0 | 0
O=C(c1ccc(O)c(Br)c1)c1cc(Br)ccc1O | 0 | 0 | 0 | 0 | 0
Nc1nc(Cl)c(N)c(NCC2(CO)CC(CCc3ccccc3)C2)n1 (centres undefined) | 0 | 0 | 0 | 0 | 58
SMILES | NCOA1 inh | NCOA3 inh | SRC2 inh | NR5A2 inv ag | COUP-TFII inh
Cc1cc(Nc2ccccc2)n(-c2ccccc2)n1 | 0 | 0 | 0 | 0 | 0
O=C1C=CC2(O[C@H](c3ccccc3)[C@@H](c3ccccc3)O2)[C@H](Sc2ccccc2O)C1 | 0 | 0 | 0 | 0 | 87
CCOc1ccc(CCNC(=O)c2nnn(CC(=O)Nc3c(C)cc(C)cc3C)c2N)cc1OCC | 0 | 0 | 0 | 0 | 0
COc1cc(C(=O)NCc2nc(C)cs2)ccc1OC1CCN(C(C)=O)CC1 | 0 | 0 | 0 | 0 | 0
CCCc1cc(C(=O)OCC(=O)N2CCN(c3ccc(OC)cc3)CC2)sc1C | 0 | 0 | 0 | 0 | 0
CCCCC(=O)Nc1nnnn1CCC | 0 | 0 | 0 | 0 | 0
Nc1nnc(SCC(=O)NC2CCCCC2)s1 | 0 | 0 | 0 | 0 | 0
CCCC(=O)Nc1ccc(C(=O)N/N=C/c2ccc([N+](=O)[O-])o2)cc1 | 65 | 71 | 0 | 83 | 0
Cn1cc(-c2nnnn2-c2ccccc2)c(=O)c2ccccc21 | 0 | 0 | 0 | 0 | 0
O=C(NCc1cccs1)c1nc2c(nnn2Cc2ccccc2Cl)c(=O)[nH]1 | 0 | 90 | 56 | 101 | 65
Cc1ccc2[nH]c3c(c2c1)CCCC3NC(=O)CCl (centres undefined) | 77 | 77 | - | 89 | -
O=c1[nH]c(=O)n(C2C[C@H](O)[C@@H](CO)O2)cc1C(F)(F)F (some centres undefined) | 75 | 73 | 0 | 0 | 0
COc1cccc2c1C(=O)c1c(O)c3c(c(O)c1C2=O)C[C@@](O)(C(=O)CO)C[C@@H]3O[C@H]1C[C@H](N)[C@H](O)[C@H](C)O1 | 0 | 0 | 0 | 98 | 0
CCCOc1ccc(C(=O)NCc2cccnc2)cc1 | 0 | 0 | 0 | 0 | 0
Cc1ccc(S(=O)(=O)Nc2ncnc3sc(C)c(C)c23)cc1 | 0 | 0 | 0 | 0 | 0
CCC(=O)Nc1cccc(C(=O)/C=C/c2cc(Br)ccc2OC)c1 | 0 | 79 | 64 | 73 | 0
NC(=S)N1OC[C@@H]2COc3ccc4ccccc4c3[C@@H]21 | 0 | 0 | 54 | 0 | 0
CCc1ccc(-c2nc(CS(=O)CC(=O)NCc3ccccc3)c(C)o2)cc1 (centres undefined) | 0 | 0 | 55 | 0 | 0
CCOC(=O)CSc1nc2sc(C(=O)O)c(C)c2c(=O)[nH]1 | 0 | 0 | 0 | 0 | 0
COc1ccc(N/C(N)=N/c2nc(C)cc(C)n2)cc1 | 0 | 0 | 0 | 0 | 0
CC(C)c1ccc(CC(=O)N2CCC2(C)C(=O)Nc2ccccc2)cc1 (centres undefined) | 0 | 0 | 0 | 0 | 0
C#CC(=O)N(c1cccc(OC)c1)C(C(=O)NC1CCCC1)c1cccs1 (centres undefined) | 0 | 0 | 0 | 81 | 0
Cc1cc(=O)oc2cc(OC(C)C(=O)NC3CCCC3)ccc12 (centres undefined) | 0 | 0 | 0 | 0 | 0
CC(=O)Nc1cccc(-c2cn3ccccc3n2)c1 | 0 | 0 | 0 | 0 | 0
CCOC(=O)C1CCN(C(=O)c2cc(CN3C(=O)c4ccccc4C3=O)ccc2OCC)CC1 | 0 | 0 | 0 | 0 | 0
SMILES | NCOA1 inh | NCOA3 inh | SRC2 inh | NR5A2 inv ag | COUP-TFII inh
COC(=O)COc1ccc(-c2nccc(-c3ccccn3)n2)cc1 | 0 | 0 | 61 | 0 | 0
COC(=O)c1cc(O)cc(OC)c1Oc1cc(C)cc(O)c1C(=O)O | 0 | 68 | 0 | 0 | 0
CS/C(=C\[N+](=O)[O-])Nc1ccc(OC(F)(F)F)cc1 | 0 | 0 | 0 | 80 | 0
O=[N+]([O-])c1ccc(N2CCCC2)nc1N1CCCC1 | 0 | 0 | 0 | 0 | 0
Cc1ccc(NC(=O)/C(=C\c2cccnc2)NC(=O)c2ccccc2)cc1 | 0 | 0 | 0 | 0 | 0
Cc1onc(-c2ccccc2)c1C(=O)NC(=S)NNC(=O)c1ccccc1O | 64 | 76 | 0 | 90 | 0
COc1ccc(OC)c(-n2nnnc2SCC(=O)Nc2ccccc2OC)c1 | 0 | 0 | 0 | 0 | 0

Source: PubChem (The Scripps Research Institute Molecular Screening Center)
